The values that follow come from PubChem BioAssay (Tox21).

Results filed as inconclusive are left out. Unmarked numbers belong to inactive results. Activity calls are given as the source filed them. Unless noted, calls follow the shape of the dose curve; as a rule, active = well fitted curve in the direction sought with a large enough effect in the repeat runs; inconclusive = weak or mixed curves; inactive = no such curve, though single readings can be large; an effect the other way counts as inactive or inconclusive.

Assay [1] can be described thus: qHTS RealTime-Glo MT Cell Viability Assay in HEK293 cells - 24 hour (AID 1224886). Also: nearly all actives have a fitted effect of over 50% in size. Also: potency is read from the fitted curve at half-maximal effect. As to activity change, negative = cytotoxicity: top concentration of the series differs between compounds. The essentials: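 Reads taken at 0, 8, 16, 24, 32 and 40 h from the same wells. HEK293 cells (600/well) carried RealTime-Glo reagents from seeding, with compound added after a 5 h settle at 37 C.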
(In general: qHTS replaces the single test concentration by a dilution series.)

Assay [2] is described as follows: qHTS RealTime-Glo MT Cell Viability Assay in HEK293 cells - 8 hour (AID 1224887). Also: nearly all actives have a fitted effect of over 50% in size. Also: potency is read from the fitted curve at half-maximal effect. As to activity change, negative = cytotoxicity: top concentration of the series differs between compounds. The essentials:
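Kinetic, non-lysing viability readout. Seed HEK293 (600/well) with reagent, incubate 5 h at 37 C/5% CO2, pin 23 nL compound in DMSO, incubate at 37 C, read luminescence at 0, 8, 16, 24, 32, 40 h.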

Assay [3] can be described thus: A CellTox Green Cytotoxicity Assay to monitor cytotoxicity in HEK293 cells - 16 hour (AID 1224888). Also: nearly all actives have a fitted effect of over 35% in size. Also: potency is read from the fitted curve at half-maximal effect. The essentials:
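Real-time, in one plate: 600 HEK293 cells/well with dead-cell DNA dye, pinned compound after 5 h, 37 C incubation over 40 h; viable cells give no appreciable fluorescence.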

Assay [4] can be described thus: qHTS RealTime-Glo MT Cell Viability Assay in HepG2 cells - 0 hour (AID 1224889). Also: nearly all actives have a fitted effect of over 50% in size. Put shortly:
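HepG2 suspension premixed with RealTime-Glo reagents is plated at 600 cells per well and left 5 h at 37 C/5% CO2. Compounds in DMSO then go in, and bioluminescence reflecting viable cell number is recorded over 40 h.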

Assay [5] is described as follows: A CellTox Green Cytotoxicity Assay to monitor cytotoxicity in HepG2 cells - 8 hour (AID 1224890). Also: nearly all actives have a fitted effect of over 45% in size. Also: potency is read from the fitted curve at half-maximal effect. The essentials: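 Cytotoxicity was tracked as dead-cell DNA fluorescence in HepG2 cells treated with test compounds at 37 C; each time-point value comes from one kinetic series spanning 0, 8, 16, 24, 32 and 40 h.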
Assay [6] is described as follows: qHTS assay to identify small molecule antagonists of the estrogen receptor alpha (ER-alpha) signaling pathway using the BG1 cell line in the presence of 0.1 nM 17-beta-estradiol - cell viability counter screen (AID 1259241). Also: nearly all actives have a fitted effect of over 40% in size. The essentials:
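VM7Luc4E2 cells (endogenous full-length ER-alpha, 4xERE-luciferase), cultured 5 days in charcoal-stripped serum, exposed to compounds with 0.1 nM 17beta-estradiol (final) for 22 hr at 37C. Viability read in same wells as live-cell protease fluorescence after 30 min.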

Assay [7] in a line: qHTS assay to identify small molecule antagonists of the androgen receptor (AR) signaling pathway using the MDA cell line in the presence of 0.5 nM R1881 - cell viability counter screen (AID 1259242). Also: nearly all actives have a fitted effect of over 45% in size. Put shortly:
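Cells seeded at 3,000/well and allowed 5 hr at 37C, 0% CO2 before compound transfer and R1881 (0.5 nM final) addition; 16 hr later, live-cell protease fluorescence indicated cytotoxicity.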

Assay [8] deals with Estrogen receptor (Homo sapiens) (UniProt P03372). As to the kind of experiment: qHTS assay to identify small molecule antagonists of the estrogen receptor alpha (ER-alpha) signaling pathway using the BG1 cell line in the presence of 0.1 nM 17-beta-estradiol (AID 1259244). Also: nearly all actives have a fitted effect of over 50% in size. Also: potency is read from the fitted curve at half-maximal effect. The essentials:
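Luciferase signal from VM7Luc4E2 ERE-reporter cells, co-dosed with test compound and 0.1 nM final 17beta-estradiol for 22 h, read with ONE-Glo.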

Assay [9] is described as follows: qHTS assay to identify small molecule HDAC inhibitors (AID 1259364).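 Also: wild-type HCT-116 cells with endogenous class I/II HDAC activity; top concentration of the series differs between compounds; nearly all actives have a fitted effect of over 45% in size.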 The essentials:
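HCT-116 wt cells, 1,500/well, overnight attach. Compounds (DMSO) 2 h, 37 °C. HDAC-Glo I/II, 30 min RT. Luminescence.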

Assay [10] in a line: qHTS assay to identify small molecule phospholipidosis (PLD) inducers (AID 1259344; active = well fitted curve in the direction sought with a large enough effect; an effect the other way counts as inactive or inconclusive). The essentials:
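Cells (HepG2, 900 per well) attach for 4 h, receive LipidTOX Red and compound together, incubate 24 h at 37 C, are fixed 30 min with paraformaldehyde/Hoechst, then imaged at one site per well.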
% is scaled to controls: 0 for no effect and ±100 for the full control effect.

Estrogen receptor (Homo sapiens), sequence (P03372 whole entry, looked up): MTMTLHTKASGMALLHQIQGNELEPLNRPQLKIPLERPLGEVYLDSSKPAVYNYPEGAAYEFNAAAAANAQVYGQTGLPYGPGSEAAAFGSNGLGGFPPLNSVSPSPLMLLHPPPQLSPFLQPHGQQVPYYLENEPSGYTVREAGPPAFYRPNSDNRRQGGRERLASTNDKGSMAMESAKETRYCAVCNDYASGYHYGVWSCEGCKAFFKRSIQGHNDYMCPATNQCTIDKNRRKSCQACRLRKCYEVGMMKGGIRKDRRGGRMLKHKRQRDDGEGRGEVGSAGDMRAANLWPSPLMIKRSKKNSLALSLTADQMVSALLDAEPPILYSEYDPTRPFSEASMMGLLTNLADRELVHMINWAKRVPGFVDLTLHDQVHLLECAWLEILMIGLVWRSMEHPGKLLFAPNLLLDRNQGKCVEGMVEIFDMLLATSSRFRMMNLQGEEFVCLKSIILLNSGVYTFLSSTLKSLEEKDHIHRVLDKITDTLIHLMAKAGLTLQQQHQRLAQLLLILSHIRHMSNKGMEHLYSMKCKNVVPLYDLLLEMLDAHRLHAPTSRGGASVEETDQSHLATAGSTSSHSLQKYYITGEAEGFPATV

As for `CC(C)(C)c1ccc(C=O)cc1`, the Potency result in assay [1], in [2], in assay [3], in assay [4], in assay [5] and in assay [6] was “inactive” each time. Moreover, the Potency entry in assay [7], in assay [8] and in assay [9] was “inactive” each time.
As for `NC(=O)NC(=O)Cc1ccccc1`, the Potency entry in [1], in [2], in [3], in assay [4], in [5] and in assay [6] was “inactive” in each case. Besides, the Potency entry in assay [7], in assay [8] and in assay [9] was “inactive” in each case. Besides, the outcome in assay [10] was inactive.
Consider `Cc1c(C(C)C)c(=O)n(-c2ccccc2)n1C`, for which the Potency result in [1], in assay [2], in assay [3], in assay [4], in assay [5] and in [6] was “inactive” each time. In addition, the Potency entry in assay [7], in assay [8] and in [9] was “inactive” each time. In addition, in assay [10], the result was inactive.
For the compound `O=C(O)c1c(Cl)ccc(Cl)c1Cl`, the Potency entry in [1], in assay [2], in assay [3], in [4], in [5] and in [6] was “inactive” throughout. Moreover, the Potency result in [7], in [8] and in assay [9] was “inactive” each time.
Take `CC(=O)N(CC(O)CO)c1c(I)c(C(=O)NCC(O)CO)c(I)c(C(=O)NCC(O)CO)c1I` (stereo not drawn): the Potency result in [1], in assay [2], in assay [3], in assay [4], in [5] and in assay [6] was “inactive” each time. Moreover, the Potency entry in assay [7], in assay [8] and in assay [9] was “inactive” throughout. In addition, the call in assay [10] was inactive.
On to `Cc1nc2n(c(=O)c1CCN1CCC(C(=O)c3ccc(F)cc3)CC1)CCS2`, for which the values for the Potency in assay [1], in assay [2] and in [8] were 5.35 µM (active), 6.74 µM (active) and 23.7 µM (active), respectively. Also, the Potency result in assay [3], in [4], in assay [5], in assay [6], in assay [7] and in assay [9] was “inactive” each time.
Turning to `O=c1[nH]c(=O)c2[nH]c(=O)[nH]c2[nH]1`, the activity change, negative = cytotoxicity in [1] was 8.57% [at 6.97 µM]; in [2], 9.35% [at 6.97 µM]; in [4], -4.02% [at 6.97 µM]; in assay [6], 0.489% [at 8.39 µM]. The activity change in assay [3] was -15.6% [at 6.97 µM, active compounds read high]. Moreover, the cytotoxicity increase in assay [5] was 1.39% [at 6.97 µM]. For the same compound, the viability change, negative = cytotoxic in assay [7] was -0.67% [at 8.39 µM]. For the same compound, the activity change, negative = inhibition in assay [8] was -0.565% [at 8.39 µM]; in assay [9] it was 11.3% [at 8.39 µM]. The call in assay [10] was inactive.
Consider `CCC(C)(C)C1CCC(=O)CC1`, for which the Potency result in assay [1], in [2], in assay [3], in assay [4], in assay [5] and in [6] was “inactive” each time. Besides, the Potency result in [7], in assay [8] and in [9] was “inactive” each time.
In the case of `O=C(O)c1ccccc1C(=O)OCc1ccccc1`, the Potency result in [1], in [2], in assay [3], in assay [4], in assay [5] and in assay [6] was “inactive” throughout. In addition, the Potency result in assay [7], in assay [8] and in assay [9] was “inactive” each time.
For `Nc1cc(C(=O)O)ccc1Cl`, the Potency result in assay [1], in assay [2], in assay [3], in assay [4], in assay [5] and in assay [6] was “inactive” in each case. In addition, the Potency entry in [7], in [8] and in [9] was “inactive” throughout.
Consider `O=C(Oc1ccccc1C(=O)O)c1ccccc1O`, for which the Potency entry in assay [1], in [2], in assay [3], in [4], in assay [5] and in [6] was “inactive” in each case. The Potency result in assay [7], in assay [8] and in [9] was “inactive” in each case. In addition, the call in assay [10] was inactive.
For the compound `NS(=O)(=O)c1ccc(Cl)c(S(N)(=O)=O)c1`, the Potency result in [1], in assay [2], in assay [3], in assay [4], in assay [5] and in assay [6] was “inactive” each time. Besides, the Potency result in [7], in assay [8] and in [9] was “inactive” throughout. The compound was classed as inactive in [10].
`CCS(=O)(=O)CCn1c([N+](=O)[O-])cnc1C`: the Potency entry in [1], in assay [2], in [3], in [4], in assay [5] and in assay [6] was “inactive” in each case. Moreover, the Potency result in assay [7], in assay [8] and in assay [9] was “inactive” throughout. In [10], the compound was called inactive.
As for `Nc1ccc(S(=O)(=O)Nc2ccccn2)cc1`, the Potency entry in assay [1], in assay [2], in assay [3], in [4], in assay [5] and in assay [6] was “inactive” throughout. Also, the Potency entry in assay [7], in assay [8] and in assay [9] was “inactive” each time. The compound was called inactive in assay [10].
With `O=C(COCCOCCOCC(=O)Nc1c(I)cc(I)c(C(=O)O)c1I)Nc1c(I)cc(I)c(C(=O)O)c1I`, the Potency result in assay [1], in assay [2], in [3], in assay [4], in [5] and in assay [6] was “inactive” in each case. Moreover, the Potency result in assay [7], in [8] and in [9] was “inactive” throughout. The compound was called inactive in assay [10].
Turning to `O=C(/C=C/c1ccccc1)NCCO`, the Potency result in [1], in assay [2], in [4], in [6], in assay [7] and in [8] was “inactive” in each case. Moreover, the Potency in [3] is 8.49 µM (active); in [5] it was 10.7 µM (active). Also, the compound was called inactive in assay [10].
Consider `F[Si-2](F)(F)(F)(F)F`, for which the Potency entry in assay [1], in assay [2], in [3], in assay [4], in [5] and in assay [6] was “inactive” each time. The Potency result in [7], in [8] and in assay [9] was “inactive” each time. In addition, in assay [10], the outcome was inactive.
For the compound `Cc1oc(=O)oc1CN1CCN(c2cc3c(cc2F)c(=O)c(C(=O)O)c2n3C(C)S2)CC1` (stereo not drawn), the Potency result in [1], in assay [2], in assay [3], in assay [4], in assay [6] and in assay [7] was “inactive” each time. Further, the Potency entry in [8] and in assay [9] was “inactive” each time. In addition, in [5], the Potency is 0.535 µM (active). Besides, in [10], the compound was called inactive.
Take `C[C@H](CCC(=O)O)[C@H]1CC[C@H]2[C@@H]3[C@H](O)C[C@@H]4C[C@H](O)CC[C@]4(C)[C@H]3C[C@H](O)[C@]12C`: the Potency entry in assay [1], in assay [2], in assay [3], in assay [4], in assay [5] and in assay [6] was “inactive” each time. In addition, the Potency result in assay [7], in [8] and in [9] was “inactive” in each case. In addition, the result in assay [10] was inactive.
As to `CC(C)(CO)[C@@H](O)C(=O)NCCCO`, the Potency entry in assay [1], in assay [2], in assay [3], in assay [4], in [5] and in assay [6] was “inactive” in each case. The Potency entry in assay [7], in assay [8] and in assay [9] was “inactive” each time. Besides, the outcome in [10] was inactive.
As to `NC(=O)C1(N2CCCCC2)CCN(CCCC(=O)c2ccc(F)cc2)CC1`, the Potency entry in assay [1], in assay [2], in [3], in [4], in [5] and in assay [6] was “inactive” each time. The Potency result in assay [7], in assay [8] and in assay [9] was “inactive” throughout. Moreover, the compound was classed as inactive in [10].
Consider `CC1CCC(C(C)(C)S)C(=O)C1` (stereo not drawn), for which the Potency was 3.89 µM (active) in [1] and 19.5 µM (active) in assay [2]. In addition, the Potency result in assay [3], in assay [4], in assay [5], in assay [6], in [7] and in [8] was “inactive” each time. Besides, the Potency result in assay [9] was “inactive”.
In the case of `COc1cccc2sc(N)nc12`, the Potency entry in assay [1], in assay [2], in assay [3], in assay [4], in assay [5] and in assay [6] was “inactive” throughout. Further, the Potency entry in assay [7] and in [8] was “inactive” throughout.
In the case of `Cc1nc2ccccc2c(=O)o1`, the Potency result in assay [1], in [2], in assay [3], in [4], in assay [5] and in assay [6] was “inactive” each time. Besides, the Potency entry in assay [7] and in [8] was “inactive” each time.
